Activity calls are given as the source filed them. Calls follow the shape of the dose curve; as a rule, active = well fitted curve in the direction sought with a large enough effect; inconclusive = small, poorly fitted or top-dose-only effect, or another doubt; inactive = no such curve, though single readings can be large; an effect the other way counts as inactive or inconclusive.
How the values were obtained:
[1] = target: Alpha-galactosidase (Coffea arabica) (UniProt Q42656); experiment: Counterscreen for Glucocerebrosidase Inhibitors: qHTS Assay for Coffee Bean alpha-Galactosidase at pH 4.5 (AID 957); also: series mostly up to about 77 µM
Chain of Alpha-galactosidase (Coffea arabica) (Q42656 whole entry, looked up): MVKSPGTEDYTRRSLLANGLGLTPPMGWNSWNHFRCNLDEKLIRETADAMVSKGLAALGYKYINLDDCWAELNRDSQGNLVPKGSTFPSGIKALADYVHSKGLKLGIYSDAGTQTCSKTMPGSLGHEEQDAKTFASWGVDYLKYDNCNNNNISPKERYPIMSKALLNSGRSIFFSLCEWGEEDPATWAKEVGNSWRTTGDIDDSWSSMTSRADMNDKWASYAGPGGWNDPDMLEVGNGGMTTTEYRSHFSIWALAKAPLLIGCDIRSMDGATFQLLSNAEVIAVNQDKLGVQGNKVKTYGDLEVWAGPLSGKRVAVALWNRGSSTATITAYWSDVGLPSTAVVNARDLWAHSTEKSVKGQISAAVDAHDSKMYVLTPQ
Summary of the method: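 Quantitative HTS of compounds (0.7 nM to 77 uM) against coffee bean alpha-galactosidase at pH 4.5, measuring 4-methylumbelliferone fluorescence released from 80 uM substrate.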

[2] = target: Alpha-galactosidase (Coffea arabica) (UniProt Q42656); experiment: Counterscreen for Glucocerebrosidase Inhibitors: qHTS Assay for Coffee Bean alpha-Galactosidase at pH 5.9 (AID 998)
Summary of the method: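 Enzyme 2 nM + cpd (0.7 nM–77 uM titration) + 4-MU-alpha-Gal 80 uM, pH 5.9 citrate/Tween-20, RT 20 min, NaOH/glycine stop pH 10, fluor 365/440. Normalized to no-enzyme and full-activity controls; Hill-fit AC50.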

Compound | outcome [1] | outcome [2]
CCOC(=O)[C@@]12C[C@@H]1/C(=N/O)c1ccccc1O2 | inactive | inactive
CC(=O)S[C@@H]1CC2=CC(=O)CC[C@@]2(C)[C@H]2CC[C@]3(C)[C@H](CC[C@@]34CCC(=O)O4)[C@H]12 | inactive | inactive
C=C/C(C)=C/[C@]1(C)SC(=O)C(C)=C1O | inactive | inactive
OC[C@@H]1O[C@@H](n2cnc3c(NC4CCCCC4)ncnc32)[C@@H](O)[C@H]1O | inactive | inactive
C[C@H](N)C(=O)OC(C)(C)Cc1ccc(Cl)cc1 | inactive | inactive
COC(=O)[C@H](N)Cc1ccc(Cl)cc1 | inactive | inactive
CCCCOc1cc(C[C@@H]2CNC(=O)N2)ccc1OC | inactive | inactive
CCCCC[C@H](CC(=O)NO)C(=O)N[C@@H](C(=O)N1CCC[C@H]1CO)C(C)C | inactive | inactive
Cc1nnc(SCC2=C(C(=O)O)N3C(=O)[C@@H](NC(=O)Cn4cnnn4)[C@@H]3SC2)s1 | inactive | inactive
CNC(=O)[C@@H]1O[C@@H](n2cnc3c(NCc4ccc(N)cc4)ncnc32)[C@@H](O)[C@H]1O | inactive | inactive
C[C@]1(C2CCCC2)Cc2cc(OCC(=O)O)c(Cl)c(Cl)c2C1=O | inactive | inactive
NC(=NCc1ccc(Cl)c(Cl)c1)NC(=O)c1nc(Cl)c(N)nc1N | inactive | inactive
C[C@@H]1C[C@@H]2[C@H]3CCC4=CC(=O)C=C[C@]4(C)[C@]3(F)[C@@H](O)C[C@@]2(C)[C@@]1(O)C(=O)CO | inactive | inactive
COc1cc([C@H](O)CO)ccc1O | inactive | inactive
O=C(O)/C=C\c1cnc[nH]1 | inactive | inactive
CC(=O)N[C@@H](C(=O)O)C(C)(C)SN=O | inactive | inactive
CC(C)COC[C@H](CN(Cc1ccccc1)c1ccccc1)N1CCCC1 | inactive | inactive
CCN(Cc1ccncc1)C(=O)[C@@H](CO)c1ccccc1 | inactive | inactive
N[C@H](Cc1ccc(Cl)cc1)C(=O)O | inactive | inactive
CN1CC[C@@]2(CCN3CCc4c(oc5ccccc45)[C@@H]3C2)N(C)C1=O | inactive | inactive
C[C@@H](CN1CCC(Cc2ccccc2)CC1)[C@H](O)c1ccc(O)cc1 | inactive | inactive
COCCOC(=O)C1=C(C)NC(C)=C(C(=O)OC(C)C)[C@@H]1c1cccc([N+](=O)[O-])c1 | inactive | inactive
CC[C@]1(C)CC(=O)NC1=O | inactive | inactive
C[C@@H]1COc2c(N3CCN(C)CC3)c(F)cc3c(=O)c(C(=O)O)cn1c23 | inactive | inactive

Compound | outcome [1] | outcome [2]
O=C1O/C(=C\Br)CC[C@@H]1c1cccc2ccccc12 | inactive | inactive
CCN1CCC[C@@H]1CNC(=O)c1c(O)c(Cl)cc(Cl)c1OC | inactive | inactive
C[C@@H]1O[C@@H](n2cc(F)c(=O)[nH]c2=O)[C@H](O)[C@@H]1O | inactive | inactive
O=C(O)CNC(=O)[C@@H](CS)Cc1ccccc1 | inactive | inactive
COc1cccc(OC)c1OCCNC[C@@H]1CSc2ccccc2O1 | inactive | inactive
C[C@@](N)(C(=O)O)c1ccc(C(=O)O)cc1 | inactive | inactive
COc1c2c(nc3ccccc13)O[C@@H]([C@@](C)(O)CO)C2 | inactive | inactive
CCOC(=O)C1=C(C)NC(C)=C(C(=O)OC)[C@H]1c1cccc([N+](=O)[O-])c1 | inactive | inactive
Cc1cn([C@H]2C[C@H](N=[N+]=[N-])[C@H](CO)O2)c(=O)[nH]c1=O | inactive | inactive
CC(C)C[C@H](NC(=O)[C@@H](O)[C@@H](N)Cc1ccccc1)C(=O)O | inactive | inactive
CC(C)(C)NC[C@H](O)COc1cccc2[nH]c(=O)[nH]c12 | inactive | inactive
N=c1ccn2c(n1)O[C@@H]1[C@@H](O)[C@H](CO)O[C@H]12 | inactive | inactive
CO/N=C(\C(=O)N[C@@H]1C(=O)N2C(C(=O)O)=C(COC(C)=O)CS[C@@H]12)c1csc(N)n1 | inactive | inactive
CC[C@@H]1CN2CCc3cc(OC)c(OC)cc3[C@H]2C[C@@H]1C[C@@H]1NCCc2cc(OC)c(OC)cc21 | inactive | inactive
CCCN(CCC)C(=O)[C@@H](CCC(=O)O)NC(=O)c1ccccc1 | inactive | inactive
Cc1cccc(C)c1OC[C@H](C)N | inactive | inactive
CCCCC[C@H](O)c1cccc(OCc2ccc3ccccc3n2)c1 | inactive | inactive
NCC[C@H]1CCC[C@H](CCN)N1 | inactive | inactive
COc1cccc2c1[C@@H]1CN(CCCCn3c(=O)[nH]c4c(sc5ncc(-c6ccccc6)nc54)c3=O)C[C@H]1CO2 | inactive | inactive
CC[C@]1(O)C[C@H]2CN(CCc3c([nH]c4ccccc34)[C@](C(=O)OC)(c3cc4c(cc3OC)N(C)[C@@H]3[C@](O)(C(=O)OC)[C@H](OC(C)=O)[C@]5(CC)C=CCN6CC[C@]43[C@@H]65)C2)C1 | inactive | inactive
Oc1ccc([C@@H]2CNCCc3c2cc(O)c(O)c3Cl)cc1 | inactive | inactive
COc1ccc([C@H]2Sc3ccccc3N(CCN(C)C)C(=O)[C@H]2OC(C)=O)cc1 | inactive | inactive
CCCCCCCCCCCCCCCCCC(=O)NC[C@@H](COP(=O)([O-])OCC[N+](C)(C)C)OCC | inactive | inactive
COC(=O)c1c(-c2cc(OC)c(OC)c(OC)c2)c2ccnc(OCc3ncccn3)c2c(=O)n1Cc1ccnc(C)c1 | inactive | inactive

Compound | outcome [1] | outcome [2]
NC(=O)c1cc[n+](CC2=C(C(=O)O)N3C(=O)[C@@H](NC(=O)[C@H](c4ccccc4)S(=O)(=O)[O-])[C@@H]3SC2)cc1 | inactive | inactive
C[C@@H]([C@H](O)c1ccc(O)cc1)N1CCC(Cc2ccccc2)CC1 | inactive | inactive
CCOC(=O)C1=C(C)NC(C)=C(C(=O)OC)[C@H]1c1cccc(Cl)c1Cl | inactive | inactive
O=C(O)[C@H]1CN(CCCP(=O)(O)O)CCN1 | inactive | inactive
C=CCN1CCc2c(cc(O)c(O)c2Br)[C@H](c2ccccc2)C1 | inactive | inactive
CCCCCCCC/C=C\CCCCCCCC(=O)NCCc1ccc(O)c(O)c1 | inactive | inactive
CC(C)(C)c1ccc(S(=O)(=O)/C=C\C#N)cc1 | inactive | inactive
COC(=O)[C@H]1[C@H]2C[C@H]3c4[nH]c5ccccc5c4CCN3C[C@@H]2CC[C@@H]1O | inactive | inactive
COC(=O)C1=C(C)NC(C)=C([N+](=O)[O-])[C@H]1c1ccccc1C(F)(F)F | inactive | inactive
C[C@@]12CCC(=O)C=C1CC[C@@H]1[C@@H]2[C@H](O)C[C@]2(C)[C@@H]1CC[C@]2(O)C(=O)COC(=O)CCC(=O)O | inactive | inactive
Nc1ccc(CCNc2ncnc3c2ncn3[C@@H]2O[C@@H](CO)[C@H](O)[C@@H]2O)cc1 | inactive | inactive
C[C@H](Oc1ccc(Oc2cnc3ccc(Cl)cc3n2)cc1)C(=O)O | inactive | inactive
COc1cc2nc(N3CCN(C(=O)[C@H]4CCCO4)CC3)nc(N)c2cc1OC | inactive | inactive
Cc1cccc(C)c1OC[C@@H](N)C(C)C | inactive | inactive
C[C@H](N=C(NC#N)Nc1ccncc1)C(C)(C)C | inactive | inactive
CCCN[C@@H](C)C(=O)Nc1ccccc1C | inactive | inactive
O[C@H](CN1CCN(c2cccc(Cl)c2)CC1)C(c1ccccc1)c1ccccc1 | inactive | inactive
N#C[C@@H](Cc1ccc(O)c(O)c1)C(=O)N1CCc2ccccc21 | inactive | inactive
c1ccc([C@@H]2CN3CCSC3=N2)cc1 | inactive | inactive
NCCCCNS(=O)(=O)c1cccc2c(Cl)cccc12 | inactive | inactive
Nc1nc(SCc2ccc([N+](=O)[O-])cc2)c2ncn([C@@H]3O[C@@H](CO)[C@@H](O)[C@H]3O)c2n1 | inactive | inactive
CN1CCc2cc(O)c(O)cc2[C@H](c2ccccc2)C1 | inactive | inactive
COc1ccc(NC(=O)/C=C\c2ccc(Cl)cc2)cc1 | inactive | inactive
C[C@@H]1CCN=C(N)S1 | inactive | inactive

Compound | outcome [1] | outcome [2]
CN(C)CCO[C@](C)(c1ccccc1)c1ccccn1 | inactive | inactive
CCNC(=O)[C@@H]1O[C@@H](n2cnc3c(N)nc(NCCc4ccc(CCC(=O)O)cc4)nc32)[C@H](O)[C@@H]1O | inactive | inactive
CN[C@]1(C)[C@@H]2CC[C@@H](C2)C1(C)C | inactive | inactive
C[C@@H](C(=O)O)c1cccc(C(=O)c2ccccc2)c1 | inactive | inactive
CN1CCc2c(cc(O)c(O)c2Cl)[C@H](c2cccc(Cl)c2)C1 | inactive | inactive
C=C[C@H](N)CCC(=O)O | inactive | inactive
CC(C)(C)NC[C@H](O)c1ccc(O)c(CO)c1 | inactive | inactive
C=C1C(=O)O[C@@H]2[C@@H]1CC/C(C)=C\CC[C@@]1(C)O[C@H]21 | inactive | inactive
COc1cc([C@@H](O)CO)ccc1OS(=O)(=O)O | inactive | inactive
NC(=O)c1ncn([C@@H]2O[C@@H](CO)[C@@H](O)[C@H]2O)c1O | inactive | inactive
OC[C@@H]1O[C@@H](n2cnc3c(Nc4ccccc4)ncnc32)[C@@H](O)[C@H]1O | inactive | inactive
COCCc1ccc(OC[C@H](O)CNC(C)C)cc1 | inactive | inactive
Cc1ccccc1/C=C\C1=NCCN1 | inactive | inactive
CC#CCOC(=O)c1c(C)nc2sc3c(c2c1N)CC[C@@H](O)C3 | inactive | inactive
C[C@H](NCCc1ccc(O)cc1)[C@@H](O)c1ccc(O)cc1 | inactive | inactive
COC(=O)[C@](C)(N)Cc1ccc(O)cc1 | inactive | inactive
CCCCCCCCCCCCCCC/C=C\[C@H](O)[C@@H](NC(=O)CCCCCCCCCCCCC)OC (tested in a mixture with another compound) | inactive | inactive
CC[C@H](C)N(C)C(=O)c1cc2ccccc2c(-c2ccccc2Cl)n1 | inactive | inactive
N[C@]1(C(=O)O)CCc2cc(C(=O)O)ccc21 | inactive | inactive
NC[C@@H]1O[C@@H](O[C@H]2[C@@H](O)[C@H](O[C@@H]3[C@H](O)[C@H](N)C[C@H](N)[C@H]3O[C@@H]3O[C@@H](CO)[C@H](O)[C@H](O)[C@@H]3N)O[C@H]2CO)[C@H](N)[C@H](O)[C@@H]1O | inactive | inactive
CNC(=O)[C@@H]1O[C@@H](n2cnc3c(NCc4cccc(I)c4)ncnc32)[C@H](O)[C@@H]1O | inactive | inactive
Cc1cccc([C@@H]2CN(C)CCc3c2cc(O)c(O)c3Cl)c1 | inactive | inactive
C[C@@H]1C[C@@H]2[C@H]3CCC4=CC(=O)C=C[C@]4(C)[C@]3(Cl)[C@@H](O)C[C@@]2(C)[C@@]1(O)C(=O)CO | inactive | inactive
C[C@@](N)(Cc1ccc(O)cc1)C(=O)O | inactive | inactive

Compound | outcome [1] | outcome [2]
N[C@@H]1C=CC=C(C(=O)O)C1 | inactive | inactive
CC(C)(C)c1onc(OCP(=O)(O)O)c1C[C@@H](N)C(=O)O | inactive | inactive
CN1Cc2c(N)cccc2[C@H](c2ccccc2)C1 | inactive | inactive
Oc1cc2c(c(Cl)c1O)CCNC[C@H]2c1ccccc1 | inactive | inactive
CC(C)NC[C@H](O)c1cc(O)cc(O)c1 | inactive | inactive
COC1=C(OC)C(=O)c2ccccc2C1=O | inactive | inactive
CC(=O)OCC1=C(C(=O)O)N2C(=O)[C@@H](NC(=O)Cc3cccs3)[C@@H]2SC1 | inactive | inactive
CC(C)NC[C@@H](O)COc1ccc(CCOCC2CC2)cc1 | inactive | inactive
CC(C)(Oc1ccc([C@@H]2CC2(Cl)Cl)cc1)C(=O)O | inactive | inactive
OCCN1CCN(CC/C=C2\c3ccccc3Sc3ccc(C(F)(F)F)cc32)CC1 | inactive | inactive
CC(N)=NCCCC[C@H](N)C(=O)O | inactive | inactive
COc1cc(=O)n(C)c2c(OC[C@@H](O)C(C)(C)O)cccc12 | inactive | inactive
NCCC[C@@](N)(C(=O)O)C(F)F | inactive | inactive
COc1ccc2c(c1)CCC1C2CC[C@]2(C)[C@H](NCCCCCCN3C(=O)C=CC3=O)CC[C@@H]12 (stereo not given in full) | inactive | inactive
N[C@H](CCCC(=O)O)C(=O)O | inactive | inactive
O=C(O)[C@H]1C[C@H](C(=O)O)N1 | inactive | inactive
Nc1nc(Cl)nc2c1ncn2[C@@H]1O[C@@H](COP(=O)(O)OP(=O)(O)OP(=O)(O)O)[C@@H](O)[C@H]1O | inactive | inactive
O=[N+]([O-])c1ccc(CSc2ncnc3c2ncn3[C@@H]2O[C@@H](CO)[C@@H](O)[C@H]2O)cc1 | inactive | inactive
CCN1CCC[C@@H]1CNC(=O)c1cc(S(N)(=O)=O)ccc1OC | inactive | inactive
CC1(C)CCC(NC(=O)[C@H](N)CCC(=O)O)CC1 | inactive | inactive
CC1CCN(CC[C@@H]2CCCN2S(=O)(=O)c2cccc(O)c2)CC1 | inactive | inactive
COc1cc2c(cc1O)CC[C@@H]1[C@@H]2CC[C@@]2(C)[C@H](O)CC[C@H]12 | inactive | inactive
CSC(N)=NCCC[C@@H](N)C(=O)O | inactive | inactive
CC(=O)O[C@@H](C)C[N+](C)(C)C | inactive | inactive
